Compounds with a hit are over-represented: about 19% of the library has one in this group of screens.
HT1080-NT tox: kills 2HG-producing HT-1080-NT fibrosarcoma cells | HT-1080-NT fibrosarcoma viability, CellTiter-Glo ATP luminescence, 48 h | hit rate 1.6% among 360,000 | Potency, µM (series often up to 46.1 µM), usual class: cytotoxic | AID 686970;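 note: NT is the 2HG producing partner of a matched IDH1 knockdown line; nearly all actives have a fitted effect of over 55% in size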
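Read-out is CellTiter-Glo luminescence after 10 minutes at room temperature, following 48 hours' compound treatment of HT-1080-NT cells (750 cells/well, RPMI, 5% FBS, 37 degrees C).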
IL-1B inflam inh: inflammasome signaling inhibition, IL-1 beta readout | THP-1 LPS/ATP IL-1B secretion, AlphaLISA, 16 h; hits give low values | activity change, % at 57.5 µM | hit rate 4.7% among 360,000 | AID 743279; in the data active = activity change below about -50%; inconclusive = mostly about -30% to -49%
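THP-1 cells pretreated 1 hr with compounds (up to 57.5 uM final), then stimulated with LPS (250 ng/mL final) plus ATP (1.25 mM final); secreted IL-1B measured by AlphaLISA after 16 hr, decreased signal indicating inhibition.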
TDP1 cell CPT: DT40-hTDP1 cell growth loss with CPT; chicken DT40 Tdp1-/-;hTDP1 cells + 20 nM CPT, ATP luminescence, 48 h; Potency, µM (top dose mostly 46.2 µM), usual class: inhibitors; hit rate 12% among 420,000; AID 686979; note: nearly all actives have a fitted effect of over 55% in size
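Chicken DT40 Tdp1-/- cells stably complemented with human TDP1 were seeded at 400 cells/well in medium containing 20 nM camptothecin, exposed to pin-transferred compounds, and grown at 37 °C for at least 48 hr. Viability was read as ATP luminescence.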
HT1080 IDH1KD tx: HT-1080 IDH1 knockdown cell toxicity (counter line); HT-1080 IDH1 knockdown viability, ATP luminescence, 48 h; Potency, µM (series often up to 46.1 µM), most hits filed as cytotoxic; hit rate 2% among 360,000
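Using the IDH1-knockdown HT-1080 line run in the same batch and compound series as the NT line, viability after 48 h at 37 °C was determined by CellTiter-Glo luminescence and expressed as % activity.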
uPA generation: inhibitors of cell surface uPA generation; cell surface uPA generation assay, qHTS; Potency, µM (titrated, usually from 38.3 µM), most hits filed as inhibitors; hit rate 0.31% among 330,000; active = well fitted inhibition curve with a large enough effect; inconclusive = small, poorly fitted or top-dose-only effect; inactive = no such curve, though single readings can be large or run the other way; tested in mouse RAW 264.7 cells; note: nearly all actives have a fitted effect of over 55% in size
TDP1 cell noCPT: qHTS for Inhibitors of human tyrosyl-DNA phosphodiesterase 1 (TDP1): qHTS in cells in absence of CPT. DT40 Tdp1-/- hTDP1 cells, no CPT, ATP luminescence, 48 h. Potency, µM (doses to about 46.2 µM), actives largely listed as inhibitors. hit rate 15% among 420,000; note: nearly all actives have a fitted effect of over 55% in size
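Growth kinetics read by CellTiter-Glo luminescence after ≥48 hr at 37 °C. Cells: DT40 Tdp1-/- stably carrying human TDP1, 400 per well, compound exposure in the absence of CPT (DMSO vehicle).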
A number is an active result; – = inactive; ? = inconclusive; · = not tested or not shown; [ ] = another dose, or the depositor's remark. Unless noted, calls come from the whole dose curve; as a rule, active = well fitted curve in the direction sought with a large enough effect; inconclusive = small, poorly fitted or top-dose-only effect, or another doubt; inactive = no such curve, though single readings can be large; an effect the other way counts as inactive or inconclusive.

SMILES | HT1080-NT tox | IL-1B inflam inh | TDP1 cell CPT | HT1080 IDH1KD tx | uPA generation | TDP1 cell noCPT
CCC(C(=O)Nc1ccc(C(C)C)cc1)n1nc(C)n2c(cc3cc(C)ccc32)c1=O (stereo not drawn) | · | · | 23µM | · | · | ?
Cc1ccccc1N1CCN(C(=O)C2CCCCC2)CC1 | – | – | – | – | – | ?
C[C@@H]1CN([C@@H](C)CO)S(=O)(=O)c2ccc(Br)cc2O[C@H]1CN(C)C(=O)c1ccccc1 | – | – | ? | – | · | ?
COc1cccc(Nc2nc(C(N)c3ccccc3Cl)cs2)n1 (stereo not drawn) | ? | ? | 20.6µM | ? | · | 14.6µM
COc1cc(NC(=O)c2cc(Cl)nnc2Cl)cc(OC)c1OC | – | ? | ? | – | ? | ?
CCN(C1CCS(=O)(=O)C1)S(=O)(=O)c1ccc2ccccc2c1 (stereo not drawn) | – | – | – | – | – | –
Oc1ccc(Cl)cc1-c1cc(-c2ccco2)[nH]n1 | ? | – | 9.2µM | ? | – | 18.4µM
COC(=O)c1ccc(C(C(=O)NC2CCCCC2)N(C(=O)Cc2cccs2)C2CC2)cc1 (stereo not drawn) | – | – | 8.2µM | – | – | 10µM
COc1ccc2c(c1)CC(N1CCN(C)CC1)c1cc(OC)ccc1S2 (stereo not drawn) | ? | -93 | ? | 21µM | – | ?
COCC(=O)Nc1cccc(-c2ccc3nncn3n2)c1 | – | – | – | – | – | –
COc1ccc(-n2c(SC)nc3sc4c(c3c2=O)CCN(C)C4)cc1 | – | – | ? | – | – | 12µM
CCC(=O)NCCc1nc2cc(NC(=O)c3ccc(F)cc3)ccc2n1C | – | – | – | – | – | –
Cc1nc2ccc(NC(=O)c3ccc(C)c(S(=O)(=O)N4CCOCC4)c3)cc2s1 | –[9.24 µM] | – | 18µM | – | – | ?
O=C(Nc1nc(-c2ccccc2)cs1)c1ccc2c(=O)n3c(nc2c1)CCCCC3 | ? | – | 16µM | ? | – | 8.2µM
Cc1ccc2c(C)c(C(=O)N3CCN(c4cnccn4)CC3)oc2c1C | – | -63 | ? | – | – | 18µM
COC(=O)C(Cc1ccccc1)OS(N)(=O)=O (stereo not drawn) | – | – | ? | – | – | –
Cc1cccc(OCCCC(=O)NNC(=O)CCN2CCN(c3ccccc3)CC2)c1 | – | – | ? | – | – | ?
COc1ccc(N2CC(NC(=O)/C=C\c3ccc4c(c3)OCO4)CC2=O)cc1 (stereo not drawn) | · | · | – | · | · | –
COc1cccc(C(=O)Nc2cccc(-c3ccc4nncn4n3)c2)c1OC | – | – | ? | – | – | ?
CCOC(=O)C1=C(C)NC(=O)NC1c1ccc(Br)o1 (stereo not drawn) | – | – | – | – | – | –
Cc1cc(/C=C2\SC(=S)N(C)C2=O)c(C)n1-c1ccccc1O | ? | -83.7 | 20.6µM | ? | – | 8.2µM
CCSc1ncc(Cl)c(C(=O)Nc2ccc(S(=O)(=O)N3CCCCC3)cc2)n1 | · | · | 21µM | · | · | 12µM
CC(=O)n1cc([C@@H]2C=C(C(=O)N3CCN(Cc4ccc5c(c4)OCO5)CC3)O[C@H](OCCCCO)C2)c2ccccc21 | – | -51.9 | ? | – | – | ?
Cc1ccc(NC(=O)c2ccc(NC(=O)N3CCSc4nc(C)cc(C)c43)cc2)c(Cl)c1 | · | · | ? | · | · | –
CCOC(=O)C1CCN(c2c(C(=O)c3ccccc3)cnc3ccc(Cl)cc23)CC1 | – | – | 23µM | – | – | 18µM
SMILES | HT1080-NT tox | IL-1B inflam inh | TDP1 cell CPT | HT1080 IDH1KD tx | uPA generation | TDP1 cell noCPT
COCC(C)n1c(C)cc(C(=O)CN2C(=O)NC3(CCCCC3C)C2=O)c1C (stereo not drawn) | – | – | ? | – | – | 20.6µM
COc1cc(C2=NOC(C(=O)Nc3ccc(C(C)=O)cc3)C2)cc(OC)c1OC (stereo not drawn) | –[9.24 µM] | – | – | – | · | –
COC(=O)C1=C(C)NC(C)=C(C(=O)OC(C)(C)CN(C)CCC(c2ccccc2)c2ccccc2)C1c1cccc([N+](=O)[O-])c1 (stereo not drawn) | · | · | 8.41µM | · | · | 8.41µM
O=C(CCC1CCCCC1)NCCS(=O)(=O)N1CCN(c2ccccc2)CC1 | – | – | ? | – | – | –
C=CCC[C@H](CCCCC)OC(=O)/C=C/[C@@H](O)[C@H](O)C[C@@H](O)CC=C | – | – | 18.4µM | ? | · | 18.4µM
CCN(C(=O)C(C)Sc1nnc(-c2ccncc2)n1C)C1CCCCC1 (stereo not drawn) | – | – | – | – | – | –
Cc1ccc(NC(=S)N(CCCN2CCOCC2)Cc2ccccn2)cc1 | – | – | – | – | – | –
COc1cc(NS(=O)(=O)c2ccc(-n3cccn3)cc2)cc(OC)c1 | – | – | 13µM | – | · | 11.6µM
COC(=O)c1ccc(Nc2nc(-c3ccc(C)cc3)nc3ccccc23)cc1 | · | · | 13µM | · | · | 7.31µM
Cc1cccc(C(=O)NCCC(=O)Nc2ccc(F)c([N+](=O)[O-])c2)c1 | – | -64 | ? | – | – | ?
O=C(C1=C[C@@H](c2coc3ccccc3c2=O)C[C@@H](OCc2ccc(CO)cc2)O1)N1CCOCC1 | – | – | – | – | – | –
CC(=O)c1ccc(NC(=O)Nc2ccc3snnc3c2)cc1 | · | · | 12µM | · | · | 21µM
CC(C)(C)c1ccccc1OCCOCCN1CCCCCC1 | – | -62 | ? | ? | – | 15µM
COc1ccc(S(=O)(=O)N(CCc2ccccc2)CC(=O)NCc2ccc(C)cc2)cc1 | · | · | ? | · | · | 20.6µM
COc1ccc(Cn2ccnc2SCC(=O)Nc2ccc3c(c2)OCCO3)cc1 | · | · | ? | · | · | –
CC(=O)c1c(OC(=O)c2ccccc2Br)ccc2c(C)cc(=O)oc12 | – | – | – | – | – | –
CCC1CCCCN1C(=O)CSc1nc2c([nH]c3ccccc32)c(=O)n1-c1cccc(OC)c1 (stereo not drawn) | · | · | ? | · | · | 26µM
COc1ccc(CCN2C(=NC(C)=O)SC3CS(=O)(=O)CC32)cc1OC (stereo not drawn) | – | – | – | – | – | –
Cc1ccccc1CNC(=O)CCC(=O)N1CC2CCCN2c2ccccc21 (stereo not drawn) | · | · | 18µM | · | · | 23µM
Cc1ccc(C)c(OCC(=O)N/N=C/c2c(C)nn(-c3ccccc3)c2Cl)c1C | – | – | 15µM | – | – | 7.3µM
C/C(=N/NC(=O)c1nnn(-c2nonc2N)c1CSc1ccc(C)cc1)c1ccncc1 | – | – | – | – | · | –
CCOC(=O)c1c(NC(=O)c2cc3n(n2)C(C(F)(F)F)CC(c2cccs2)N3)sc(C)c1C (stereo not drawn) | – | – | 5.2µM | – | – | 6.5µM

Screening results: PubChem, National Center for Advancing Translational Sciences (NCATS)
